Reference: PubChem BioAssay (NCATS)
Records with an inconclusive call do not appear. Calls of active or inactive are those of the source. Calls follow the shape of the dose curve; as a rule, active = well fitted curve in the direction sought with a large enough effect; inconclusive = small, poorly fitted or top-dose-only effect, or another doubt; inactive = no such curve, though single readings can be large; an effect the other way counts as inactive or inconclusive.

How the values were obtained:
[1] = Quantitative High-Throughput drug screen in 47 multiple myeloma cell lines against the NCATS MIPE library collection: KHM11_PLB cell viability assay (AID 1918962); also: nearly all actives have a fitted effect of over 35% in size
In short: (§1)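 Inhibition of cell viability is measured here. Each line was plated at 500 cells per well, treated with MIPE 4.0 drugs, kept 48 hours at 37C, then assayed for ATP content by CellTiter-Glo luminescence.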

[2] = Quantitative High-Throughput drug screen in 47 multiple myeloma cell lines against the NCATS MIPE library collection: JIM3_ECACC cell viability assay (AID 1918963; also: nearly all actives have a fitted effect of over 35% in size)
In short: as §1

[3] = Quantitative High-Throughput drug screen in 47 multiple myeloma cell lines against the NCATS MIPE library collection: JIM1_ECACC cell viability assay (AID 1918964)
In short: (§2)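 Myeloma cell lines, 500 cells per well, exposed to MIPE 4.0 library compounds for 48 h at 37C, 5% CO2. Viability from ATP by CellTiter-Glo luminescence; normalised to DMSO (100%) and media-only (0%) wells.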

[4] = Quantitative High-Throughput drug screen in 47 multiple myeloma cell lines against the NCATS MIPE library collection: INA6_PLB cell viability assay (AID 1918965; also: nearly all actives have a fitted effect of over 55% in size)
In short: (§3)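 qHTS of the MIPE 4.0 collection: 500 myeloma cells/well, 48 h drug exposure at 37C in 5% CO2, then CellTiter-Glo for 5 min at room temperature before luminescence reading.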

[5] = Quantitative High-Throughput drug screen in 47 multiple myeloma cell lines against the NCATS MIPE library collection: JJN3_DSMZ cell viability assay (AID 1918966; also: nearly all actives have a fitted effect of over 50% in size)
In short: as §2

[6] = Quantitative High-Throughput drug screen in 47 multiple myeloma cell lines against the NCATS MIPE library collection: H1112_PLB cell viability assay (AID 1918967; also: nearly all actives have a fitted effect of over 30% in size)
In short: as §2

[7] = Quantitative High-Throughput drug screen in 47 multiple myeloma cell lines against the NCATS MIPE library collection: Karpas25_ECACC cell viability assay (AID 1918968; also: nearly all actives have a fitted effect of over 35% in size)
In short: as §2

[8] = Quantitative High-Throughput drug screen in 47 multiple myeloma cell lines against the NCATS MIPE library collection: KMS27_JCRB cell viability assay (AID 1918970); also: nearly all actives have a fitted effect of over 30% in size
In short: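 Luminescent ATP read-out (CellTiter-Glo, 5 min at room temperature) after 48 h compound exposure of 500 KMS27_JCRB cells per well; DMSO wells define full viability and media-only wells zero.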

[9] = Quantitative High-Throughput drug screen in 47 multiple myeloma cell lines against the NCATS MIPE library collection: KMS12BM_JCRB cell viability assay (AID 1918971); also: nearly all actives have a fitted effect of over 35% in size
In short: (§4)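 Steps: seed 500 cells per well; pin-transfer MIPE 4.0 library; incubate 48 h at 37C, 5% CO2, humidified; add CellTiter-Glo, 5 min room temperature; read luminescence.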

[10] = Quantitative High-Throughput drug screen in 47 multiple myeloma cell lines against the NCATS MIPE library collection: KMS12PE_JCRB cell viability assay (AID 1918972); also: nearly all actives have a fitted effect of over 30% in size; as to viability: series mostly up to about 46 µM
In short: as §3

[11] = Quantitative High-Throughput drug screen in 47 multiple myeloma cell lines against the NCATS MIPE library collection: KMS20_JCRB cell viability assay (AID 1918973); also: nearly all actives have a fitted effect of over 45% in size
In short: as §2

[12] = Quantitative High-Throughput drug screen in 47 multiple myeloma cell lines against the NCATS MIPE library collection: KMS26_JCRB cell viability assay (AID 1918975); also: nearly all actives have a fitted effect of over 45% in size
In short: as §4

[13] = Quantitative High-Throughput drug screen in 47 multiple myeloma cell lines against the NCATS MIPE library collection: MMM1_PLB cell viability assay (AID 1918976); also: nearly all actives have a fitted effect of over 35% in size
In short: (§5)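 Viability after 48 h drug exposure was measured as ATP-dependent luminescence. Cells, 500 per well, sat at 37 °C under 5% CO2; DMSO wells set 100%, media-only wells 0%.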

[14] = Quantitative High-Throughput drug screen in 47 multiple myeloma cell lines against the NCATS MIPE library collection: MOLP8_DSMZ cell viability assay (AID 1918977); also: nearly all actives have a fitted effect of over 45% in size
In short: as §5

[15] = Quantitative High-Throughput drug screen in 47 multiple myeloma cell lines against the NCATS MIPE library collection: NCIH929_DSMZ cell viability assay (AID 1918978); also: nearly all actives have a fitted effect of over 35% in size
In short: as §5

[16] = Quantitative High-Throughput drug screen in 47 multiple myeloma cell lines against the NCATS MIPE library collection: OCIMY1_PLB cell viability assay (AID 1918979); also: nearly all actives have a fitted effect of over 35% in size; as to viability: series mostly up to about 46 µM
In short: as §5

[17] = Quantitative High-Throughput drug screen in 47 multiple myeloma cell lines against the NCATS MIPE library collection: MM1R_ATCC cell viability assay (AID 1918981); also: nearly all actives have a fitted effect of over 35% in size
In short: as §5

[18] = Quantitative High-Throughput drug screen in 47 multiple myeloma cell lines against the NCATS MIPE library collection: LP1_DSMZ cell viability assay (AID 1918982); also: nearly all actives have a fitted effect of over 35% in size
In short: as §5

[19] = Quantitative High-Throughput drug screen in 47 multiple myeloma cell lines against the NCATS MIPE library collection: MM1S_ATCC cell viability assay (AID 1918980); also: nearly all actives have a fitted effect of over 45% in size
In short: as §5

Measured: Potency
Potency is read from the fitted curve at half-maximal effect.

COc1cc2nc(-c3ccc(N4CCN(C)CC4)cc3)nc(NCCN3CCOCC3)c2cc1OC
active: [1] 0.235 µM | [2] 0.148 µM | [3] 0.166 µM | [4] 0.0372 µM | [5] 0.0148 µM | [6] 1.48 µM | [7] 0.0105 µM | [8] 0.0332 µM | [9] 0.166 µM | [10] 0.209 µM | [11] 0.105 µM | [12] 0.0372 µM | [13] 0.0743 µM | [14] 0.0418 µM | [15] 0.296 µM | [16] 0.148 µM | [17] 0.0118 µM | [18] 0.132 µM

C=C1C(=O)[C@@]23C(CC[C@@H]1[C@H]2O)[C@@]12CO[C@]3(O)[C@@H](O)[C@@H]1C(C)(C)CC[C@@H]2O (stereo partly specified)
active: [1] 5.26 µM | [2] 10.5 µM | [3] 1.05 µM | [4] 1.18 µM | [5] 2.09 µM | [6] 18.7 µM | [7] 2.35 µM | [8] 1.87 µM | [9] 9.35 µM | [10] 2.09 µM | [11] 2.35 µM | [13] 13.2 µM | [14] 2.35 µM | [15] 1.32 µM | [16] 7.43 µM | [17] 1.48 µM | [18] 4.18 µM

O=C(CCCCCCC(=O)Nc1ccccc1)NO
active: [1] 7.43 µM | [2] 5.9 µM | [3] 2.35 µM | [4] 0.935 µM | [5] 3.32 µM | [6] 4.18 µM | [7] 1.48 µM | [8] 3.72 µM | [9] 2.35 µM | [10] 1.66 µM | [15] 2.64 µM | [16] 5.9 µM | [19] 2.96 µM | [17] 2.09 µM

CCc1ccc(OCc2ccccc2C(=O)Nc2ccc3nc(C)cc(N)c3c2)cc1
active: [1] 2.35 µM | [2] 2.64 µM | [3] 2.64 µM | [4] 2.64 µM | [5] 6.62 µM | [6] 2.96 µM | [7] 1.32 µM | [8] 1.87 µM | [9] 7.43 µM | [10] 0.935 µM | [11] 0.59 µM | [12] 6.62 µM | [13] 6.62 µM | [14] 7.43 µM | [15] 1.05 µM | [16] 8.33 µM | [19] 4.69 µM | [17] 3.32 µM | [18] 8.33 µM

CC1(C)CCC[C@@]2(C)[C@@H]1CC[C@@]1(C)OC(=O)C[C@H]21
active: [10] 14.8 µM
inactive: [1] | [2] | [3] | [4] | [5] | [6] | [7] | [15] | [16] | [18]

CC(C)(C)c1cc(C(=O)O)c(NC(=O)Nc2ccc3[nH]ncc3c2)s1
inactive: [1] | [2] | [3] | [4] | [6] | [8] | [13] | [17] | [18]
active: [19] 16.6 µM

O=C(OCC#CCSc1nnc(-c2cccc3ccccc23)o1)c1cc2ccccc2s1
active: [9] 16.6 µM
not listed: [5] | [11] | [12] | [13] | [14] | [17]
inactive: all other assays above

CNC1CCC(N(Cc2cccc(-c3ccncc3)c2)C(=O)c2sc3c(F)ccc(F)c3c2Cl)CC1 (stereo unspecified)
active: [1] 0.469 µM | [2] 16.6 µM | [3] 14.8 µM | [4] 8.33 µM | [6] 18.7 µM | [7] 11.8 µM | [10] 10.5 µM | [11] 1.48 µM | [12] 16.6 µM | [13] 26.4 µM | [15] 4.69 µM | [16] 23.5 µM | [17] 18.7 µM | [18] 23.5 µM

NC(CO)(CO)CCc1ccc(Sc2cccc(OCc3ccccc3)c2)cc1Cl
active: [1] 7.43 µM | [2] 13.2 µM | [3] 16.6 µM | [4] 9.35 µM | [6] 16.6 µM | [7] 7.43 µM | [8] 11.8 µM | [10] 9.35 µM | [15] 20.9 µM | [16] 26.4 µM | [19] 3.32 µM | [17] 10.5 µM | [18] 20.9 µM

O=C(NCc1ccccc1)c1csc(Nc2ccncn2)n1
active: [1] 20.9 µM | [2] 14.8 µM | [3] 6.62 µM | [4] 11.8 µM | [5] 16.6 µM | [6] 13.2 µM | [7] 10.5 µM | [8] 7.43 µM | [9] 14.8 µM | [10] 8.33 µM | [11] 14.8 µM | [13] 14.8 µM | [14] 18.7 µM | [16] 20.9 µM | [19] 16.6 µM | [17] 14.8 µM | [18] 18.7 µM
